# About 83,000 compounds went through this panel and 20% of them were active in at least one assay; those are over-represented in the sample as a whole.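 Cell lines were cultured in 96-well plates, exposed to a single compound concentration, and assessed for percent growth 48 hours later.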 A number with no mark means an inactive call. The source made the active and inactive calls. How the source made its calls: active means growth percent below 10; inactive means the rest.
# System: NCI/ADR-RES ovarian
# Assay: NCI-60 one-dose screen, 48 h (100 = growth as untreated, 0 = no growth, -100 = all killed)
# Conditions: 10 µM unless noted
row,Structure (SMILES),growth
1,O=C(Nc1cccnc1Nc1ccc(Cl)cc1)c1cn(Cc2cccc(Oc3ccccc3)c2)nn1,14.4%
2,C1CCC(N2CN3c4nonc4N4CN(C5CCCCC5)CN5c6nonc6N(C2)C3C45)CC1 (centres undefined),93.3%
3,N#Cc1c(-c2ccc(Br)cc2)nc2c(N=Nc3ccc(S(N)(=O)=O)cc3)c(N)nn2c1N,97%
4,COc1cc(/C=C/C(=O)c2cc(OC)c(OC)c(OC)c2)ccc1Oc1nc2c(c(=O)n(C)c(=O)n2C)n1C,0.709% (active)
5,CC1(/C=C/c2ccc(-c3ccccc3)cc2)CCn2cnc3ncnc(c32)N1O (centres undefined),3.15% (active)
6,CCCc1cc(=O)oc2c(C(=O)CC(C)C)c(O)c(CC=C(C)C)c(O)c12,0.191% (active)
7,CS(=O)(=O)Nc1cc(-c2ccc3ncnc(Nc4ccc(OCc5ccccn5)c(Cl)c4)c3c2)cnc1Cl,77.7%
8,CCN1CCN(CCNc2nccc(-c3c(-c4ccc(F)c(O)c4)nc4occn34)n2)S1(=O)=O,12.3%
9,COc1ccc(C2[C@@H](Cl)C(=O)N2c2cc(OC)c(OC)c(OC)c2)cc1Cl (some centres undefined),18%
10,CN1CCN(Cc2ccc(NC(=O)c3cncc(C#Cc4cnc(N)cc4C#N)c3)cc2C(F)(F)F)CC1,66.3%
11,CN(C)c1ccc([C@@H](C(=O)Nc2cccc([N+](=O)[O-])c2)N(C(=O)c2cc3ccccc3[nH]2)c2cccc([N+](=O)[O-])c2)cc1,102%
12,c1cc(OCCN2CCCCC2)ccc1CNc1ccc2nc(CCC3CCCCC3)[nH]c2c1,63.8%
13,Cc1[nH]n(-c2cccc(Cl)c2)c(=O)c1/C=C1\C=c2ccccc2=CC1=O,75.3%
14,CC(C)(C)OC(=O)CN1CCc2c(sc3ncnc(N4CCN(c5ccc(F)cc5)CC4)c23)C1,79.7%
15,Cc1ccc2c(c1)sc1nc(-c3c[nH]c4ccccc34)c(Nc3ccccc3)n12,104%
16,Cn1c(C#N)ccc1-c1ccc(F)c(NC(=O)c2ccc(F)cc2)c1,76.9%
17,CCOC(=O)C1=C(CC(O)c2ccc(OC)cc2OC)NC(=O)NC1c1ccccc1 (centres undefined),107%
18,CCSc1ccnc(N)n1,109%
19,Cc1ccc(S(=O)(=O)c2nc(-c3ccccc3)oc2SCC(N)=O)cc1,99.5%
20,CN(C)c1ccc(/C=N\NC(=O)c2ccc3nc(-c4ccc(Cl)cc4)[nH]c3c2)cc1,77%

row,Structure (SMILES),growth
1,CCOC(=O)C1=C(c2ccccc2)N=C2N(c3ccccc3)N=C(C(C)=O)N2C1c1ccc(F)cc1 (centres undefined),109%
2,CN(C)Cc1ccc(NC(=O)c2cncc(C#Cc3cnc(N)c4ncccc34)c2)cc1C(F)(F)F,72.4%
3,CCN(CC)CCn1c2ccc(OC)cc2c2sc3cc(O)ccc3c(=O)c21,27.6%
4,Cc1cc(=O)oc2cc(Oc3nc(Br)cn4c(Br)cnc34)ccc12,57.5%
5,Nc1[nH]nc2nc(-c3ccccc3)n3c4ccccc4nc3c12,104%
6,O=[N+]([O-])c1ccccc1Sc1ccccc1[N+](=O)[O-],96.2%
7,CC1(C)N=C(N)N=C(N)N1c1ccc(S(=O)(=O)Nc2nccs2)cc1,106%
8,c1ccc(-c2ccc3c(c2)C2(CCNCC2)CN3)cc1,94.3%
9,CCOC(=O)/C=C1\S/C(=N\Nc2cc(=O)[nH]c3ccc(Br)cc23)N(c2ccccc2)C1=O,97.1%
10,COc1ccc(C2CC(n3ccnc3)c3cc(OC)c(OC)c(OC)c32)cc1O (centres undefined),93.9%
11,COC(=O)c1c2c(c[n+]([O-])c1C)C(=O)C=C(NCc1ccccc1)C2=O,-12.1% (active)
12,COc1ccc2c(c1)c(-c1nc(-c3ccc4ccccc4c3)cs1)cn2C,98%
13,Cc1ccc2c(c1)nc(C)n2-c1ncnc2c1CC(C)c1cc(O)ccc1N2C (centres undefined),25.9%
14,Cc1cc(N2CCN(CC(=O)Nc3ccc4c(ccn4Cc4ccccc4)c3)CC2)nc(N2CCOCC2)n1,79.4%
15,COCCn1cc(-c2csc(-c3c[nH]c4ccc(F)cc34)n2)c2cccnc21,7.39% (active)
16,Cc1ccc(C(=O)c2ccc(CC(=O)N/N=C/c3cccc(O)c3O)n2C)cc1,19.2%
17,CC[C@@H](C(=O)[C@@H](C)[C@@H](O)[C@H](C)[C@@H]1O[C@@H]([C@@H](CC)C(=O)ONC(=O)c2ccccc2O)CC[C@@H]1C)C1O[C@]2(C=CC(=O)[C@]3(CC[C@@](C)([C@H]4CC[C@](O)(CC)[C@H](C)O4)O3)O2)[C@H](C)C[C@@H]1C (some centres undefined),48.7%
18,COc1cc(-c2nccc3[nH]c(-c4cccc5[nH]ccc45)nc23)cc(OC)c1OC,4.71% (active)
19,CC(C)Cc1nc(Nc2ccccc2)[nH]c(=O)c1C#N,62.9%
